The results in this text go back to PubChem BioAssay (EPA / NIEHS).

Activity calls are given as the source filed them. How the source made its calls: active means hit-call score of the fitted dose curve at least 0.9, where 1 is the maximum; inactive means score below 0.9.

This assay can be described thus: ATG_M_06_CIS: Attagene CIS-FACTORIAL HepG2 Assay for M06 Transcription Factor (Internal Marker) (AID 2282950). The following applies: HepG2 Attagene CIS-FACTORIAL M06 internal marker reporter; actives raise or lower the signal. As for the experimental part: ATG_CIS is a cell-based, multiplexed-readout assay that uses HepG2, a human liver cell line, with measurements taken at 24 hours after chemical dosing in a 24-well plate.ATG_M_06_CIS is one of 52 assay component(s) measured or calculated from the ATG_CIS assay. It is designed to make measurements of mRNA induction, a form of inducible reporter, as detected with fluorescence intensity signals by Reverse transcription polymerase chain reaction (RT-PCR) and Capillary electrophoresis technology.Data from the assay component ATG_M_06_CIS was analyzed into 1 assay endpoint. This assay endpoint, ATG_M_06_CIS, was analyzed with bidirectional fitting relative to DMSO as the negative control and baseline of activity. Using a type of inducible reporter, measures of mRNA for gain or loss-of-signal activity can be used to understand the background control at the transcription factor-level as they relate to the gene . Furthermore, this assay endpoint can be referred to as a secondary readout, because this assay has produced multiple assay endpoints where this one serves a background control function. To generalize the intended target to other relatable targets, this assay endpoint is annotated to the background measurement intended target family, where the subfamily is internal marker.
Human liver HepG2 cells are transiently transfected with multiple reporter transcription units (MRTUs) in 6-well plates using FuGene 6 reagent (Roche; 3 ml FuGene/1 mg DNA). The MRTU constructs are regulated by a cis-regulating element (promoter). […] A major difference between the CIS and TRANS system is that in CIS activities of endogenous TFs are measured, whereas the TRANS assay evaluates changes in activities of exogenous, chimeric NR-Gal4 proteins. […] At the end of 24 hour incubation, total RNA was isolated using TriZol reagent (Invitrogen). The isolated RNA is then reverse-transcribed using oligo(dT) primer and Mo-MLV reverse transcriptase (Invitrogen) with DNAse I (Ambion) treatment for 30 min. The one-tenth of the produced cDNA was amplified by PCR using Taq DNA polymerase (Invitrogen) and two reporter sequence-specific primers. The PCR products were fluorescently labeled by primer extension with 6-arboxyfluorescein (6-FAM) 5'-labeled reporter sequence-specific primer (2 min at 95 C, 20 s at 68 C and 10 min at 72 C) and these products were digested with 5U of HpaI (New England Biolabs) for 2h at 37 C. The fragments were purified using Qiaquick PCR columns (Qiagen), analyzed on an ABI 3130xL genetic analyzer (Applied Biosystems) with peak positions identified by using a set of X-rhodamine (ROX)-labeled MapMarker1000 molecular weight standards (BioVentures). The raw capillary electrophoresis data was processed using Attagraph software (Attagene).
Consider `O=C(O)C(F)(F)C(F)(F)C(F)(F)C(F)(F)C(F)(F)C(F)(F)C(F)(F)C(F)(F)F`, for which the outcome was inactive.

Regarding `CCOP(=S)(OCC)SCSC(C)(C)C`, the compound was classed as inactive.

Regarding `c1cc2ccc3cccc4ccc(c1)c2c34`, the outcome was inactive.

On to `COc1ccc(O)c(C(C)(C)C)c1`, for which the call was inactive.

Take `CC1=C2C[C@H]3[C@@H](CC=C4C[C@@H](O)CC[C@@]43C)[C@@H]2CC[C@]12O[C@@H]1C[C@H](C)CN[C@H]1[C@H]2C`: the compound was classed as inactive.

Regarding `COS(=O)(=O)OC`, the compound was called inactive.

Turning to `CCCCCCOC(=O)c1ccccc1C(=O)OCCCCCC`, the call was inactive.

As for `CN(C)c1nc(=O)n(C2CCCCC2)c(=O)n1C`, the compound was called inactive.

With `Nc1ccc(-c2ccc(N)cc2)cc1`, the compound was classed as inactive.

`Cc1cc(O)ccc1Cl`: the outcome was inactive.

In the case of `CCC(C)c1cc([N+](=O)[O-])cc([N+](=O)[O-])c1O` (stereo not given), the call was inactive.

Take `CC(C)(c1ccccc1)c1ccc(O)cc1`: the result was inactive.

Consider `O=C(O)C(F)(F)C(F)(F)C(F)(F)C(F)(F)C(F)(F)C(F)(F)C(F)(F)C(F)(F)C(F)(F)F`, for which the compound was called inactive.

Take `Clc1ccc(Cl)cc1`: the compound was classed as inactive.

As for `Oc1c(Cl)c(Cl)c(Cl)c(Cl)c1Cl`, the compound was called inactive.

As to `Oc1ccc(C(c2ccc(O)cc2)(C(F)(F)F)C(F)(F)F)cc1`, the compound was classed as inactive.

With `CCC(C)(c1ccc(O)cc1)c1ccc(O)cc1`, the outcome was inactive.

Take `CCNc1nc(NC(C)C)nc(SC)n1`: the call was inactive.

As for `CCOC(=O)C(O)(c1ccc(Cl)cc1)c1ccc(Cl)cc1`, the compound was classed as inactive.

For `CC(C)(O)C(=O)Nc1ccc([N+](=O)[O-])c(C(F)(F)F)c1`, the call was inactive.

`O=NN(c1ccccc1)c1ccccc1`: the compound was classed as inactive.

On to `N#Cc1ccc(N(CC(N)=O)CC(F)(F)F)cc1C(F)(F)F`, for which the compound was classed as inactive.

As to `Clc1ccc(C(Cl)(Cl)Cl)cc1`, the compound was classed as inactive.

For the compound `Cc1cccc([N+](=O)[O-])c1`, the compound was called inactive.

Consider `CC(C)C(=O)OCC(C)(C)C(OC(=O)C(C)C)C(C)C` (stereo not given), for which the call was inactive.

Take `CCC(C)(CC)c1cc(NC(=O)c2c(OC)cccc2OC)on1`: the outcome was inactive.

Take `CN(C)CCO`: the outcome was inactive.

Regarding `O=C(NC(=O)c1cc(F)c(F)cc1Cl)Nc1cc(F)ccc1N1CCC(C(=O)O)CC1`, the compound was classed as inactive.

As for `C=CC(N)=O`, the call was inactive.

With `Cc1ccc(O)c(C)c1`, the call was inactive.

On to `Cc1cc2c3c(c1)C(c1ccccc1)=N[C@@H](NC(=O)c1ccncc1)C(=O)N3CC2`, for which the outcome was inactive.

Consider `ClC1=C(Cl)[C@]2(Cl)[C@@H]3[C@@H]4C[C@@H]([C@H]5O[C@@H]45)[C@@H]3[C@@]1(Cl)C2(Cl)Cl`, for which the call was inactive.

As to `CCCCCCCCOC(=O)c1ccccc1C(=O)OCCCCCCCC`, the result was inactive.

Consider `CC#Cc1cc(C)nc(Nc2ccccc2)n1`, for which the call was inactive.

Regarding `O=S(=O)(O)C(F)(F)C(F)(F)C(F)(F)C(F)(F)F`, the result was inactive.

In the case of `Cc1cc(-c2ccc(N)c(C)c2)ccc1N`, the compound was called inactive.

`C1CC2OC2CC1C1CO1` (stereo not given): the compound was classed as inactive.

As for `O=S(=O)(O)C(F)(F)C(F)(F)C(F)(F)C(F)(F)C(F)(F)C(F)(F)F`, the call was inactive.

`CC(c1ccc(O)cc1)(c1ccc(O)cc1)c1ccc(O)cc1`: the call was inactive.

As for `c1ccc(-c2ccccc2)cc1`, the call was inactive.
